Compound activity (PubChem)
Shown are actives, neighbours in structure and some others; about 2.5% of the full set was active somewhere.
Cruzain noTriton = qHTS Assay for Promiscuous and Specific Inhibitors of Cruzain (without detergent); Cruzipain (Trypanosoma cruzi), P25779; purified cruzain, Z-FR-AMC fluorescence, no detergent; Potency, µM, for the others: max response, negative = inhibition, most hits filed as inhibitors; actives 2.3% (n = 200,000);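 also: plate controls were enzyme without inhibitor for no effect and buffer without enzyme for full effect; nearly all actives have a fitted effect of over 40% in size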
Target sequence (P25779 123-467 limits assumed): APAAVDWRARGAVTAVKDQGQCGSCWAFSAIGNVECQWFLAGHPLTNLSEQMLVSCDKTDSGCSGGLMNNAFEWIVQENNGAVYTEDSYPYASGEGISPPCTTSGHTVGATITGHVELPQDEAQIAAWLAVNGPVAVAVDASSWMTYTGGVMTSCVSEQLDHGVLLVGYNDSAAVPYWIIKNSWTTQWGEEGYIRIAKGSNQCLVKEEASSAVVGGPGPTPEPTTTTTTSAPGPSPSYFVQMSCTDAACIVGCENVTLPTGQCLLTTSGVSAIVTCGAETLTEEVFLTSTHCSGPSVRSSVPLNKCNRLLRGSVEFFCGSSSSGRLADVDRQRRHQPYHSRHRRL
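Detergent-free condition (0.00005% Triton X-100) in acetate buffer pH 5.5 with DTT. 1.5 nM enzyme and compound were pre-mixed 15 min, then 2 uM Z-FR-AMC substrate added; reaction progress from fluorescence change between first and third reads (60 s).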
Cruzain Triton = qHTS Assay for Promiscuous and Specific Inhibitors of Cruzain (with detergent). purified cruzain, Z-FR-AMC fluorescence, 0.01% Triton. Potency, µM, without a hit: max response, negative = inhibition, most hits filed as inhibitors. actives 0.43% (n = 200,000). AID 1478, 2009;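 also: plate controls were neutral wells for no effect and buffer without enzyme for full effect; nearly all actives have a fitted effect of over 40% in size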
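Compounds were screened in titration against cruzain (1.5 nM) with 0.01% Triton X-100 to counter colloidal aggregation. Activity was the AMC fluorescence increase over 60 s after adding 2 uM Z-FR-AMC at pH 5.5.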
Active calls of the source: *. Calls follow the shape of the dose curve; as a rule, active = well fitted curve in the direction sought with a large enough effect; inconclusive = small, poorly fitted or top-dose-only effect, or another doubt; inactive = no such curve, though single readings can be large; an effect the other way counts as inactive or inconclusive. Potency is read from the fitted curve at half-maximal effect.

CCn1nc(-c2ccccc2)c(-c2ccccc2)c(C(=O)OCCOC)c1=O was read as Cruzain noTriton 28% and Cruzain Triton -2%.
Cc1nn2c(=O)cc(COC(=O)Cc3ccccc3)nc2s1 was read as Cruzain noTriton -4% and Cruzain Triton -2%.
Screening COc1ccc(Nc2nnc(SC(C(=O)Nc3ccc(OC)c(Cl)c3)c3ccccc3)s2)cc1 (configuration not stated) returned Cruzain noTriton 6.3µM* and Cruzain Triton -1%.
COc1ccc(CNc2ccnc(-c3cccc(C#N)c3)n2)c(OC)c1 was read as Cruzain noTriton 11% and Cruzain Triton -7%.
`O=C(COc1ccc(Cl)cc1)Nc1ccc2nc(SCC(=O)N3CCOCC3)sc2c1` gave Cruzain noTriton inconclusive and Cruzain Triton -7%.
`Cc1ccc(S(=O)(=O)N(C)c2ccc(OCC(=O)Nc3nc(-c4ccccc4)cs3)cc2)cc1` gave Cruzain noTriton 7.9µM* and Cruzain Triton -1%.
Screening CCOc1ccc(N(C(=O)CC(C)C)S(=O)(=O)c2ccc3c(c2)oc(=O)n3C)cc1 returned Cruzain noTriton inconclusive and Cruzain Triton -7%.
`CCOC(=O)c1ccc(N2C(=O)c3n[nH]c(C)c3C2c2ccc(OCC)cc2)cc1` (configuration not stated) gave Cruzain noTriton 3% and Cruzain Triton -16%.
Cc1cc(C)cc(NS(=O)(=O)c2ccc(NC(=S)NC(=O)c3cccs3)cc2)c1 was read as Cruzain noTriton 25µM* and Cruzain Triton -2%.
`Cn1c(=NC(=O)c2ccc(S(=O)(=O)N3CCCC3)cc2)sc2cc(F)ccc21` gave Cruzain noTriton -1% and Cruzain Triton 0%.
`CCOC(=O)C1(C)C=C(Nc2ccc(O)cc2)C(=O)N1c1ccc(O)cc1` (configuration not stated) gave Cruzain noTriton -9% and Cruzain Triton -7%.
Screening Cc1c(Cc2ccc3c(c2)OCO3)sc(NC(=O)c2ccc3ccccc3c2)c1C(N)=O returned Cruzain noTriton 10µM* and Cruzain Triton -1%.
Cc1nn(CC(=O)N2CCC(C)CC2)c(=O)c2cc3sccc3n12 was read as Cruzain noTriton -7% and Cruzain Triton -3%.
`CN1c2cccc3cccc(c23)N(C)C1c1cccs1` gave Cruzain noTriton -5% and Cruzain Triton -1%.
Screening OC[C@@H]1[C@@H](c2ccc(Cl)cc2)C(c2ccc(F)cc2)=NN1c1ccccc1 returned Cruzain noTriton 25µM* and Cruzain Triton 0%.
`COC(=O)CSc1nc2cc(OC)ccc2cc1C#N` gave Cruzain noTriton -10% and Cruzain Triton -3%.
CC1=C(C(=O)Nc2cccnc2)C(c2cccc(F)c2)n2nc(SCc3ccccc3)nc2N1 (configuration not stated) was read as Cruzain noTriton -2% and Cruzain Triton -1%.
OC[C@@H]1[C@@H](c2ccccc2)C(c2ccc(F)cc2)=NN1c1ccccc1 was read as Cruzain noTriton inconclusive and Cruzain Triton -10%.
For CCNc1nc(N)nc(Oc2ccc(OCC(=O)OC)nn2)n1 the results were Cruzain noTriton 2% and Cruzain Triton 5%.
Fc1cccc(Cl)c1/C=N\N=C1c2ccccc2-c2ccccc21 was read as Cruzain noTriton -10% and Cruzain Triton 4%.
O=C1C2C3c4ccccc4C(c4ccccc43)[C@@H]2C(=O)N1c1nc(-c2ccccc2)cs1 (some centres not stated) was read as Cruzain noTriton 13µM* and Cruzain Triton -4%.
Screening O=C1C(=C2CCCCC2)SC(=S)N1Cc1ccco1 returned Cruzain noTriton 16µM* and Cruzain Triton 20µM*.
For O=C(Cc1ccccc1)Nc1ccc(N2CCCC2)cc1 the results were Cruzain noTriton 13µM* and Cruzain Triton inconclusive.
Screening CCOC(=O)c1c(NC(=O)C2c3ccccc3Oc3ccccc32)sc(C(N)=O)c1C returned Cruzain noTriton -24% and Cruzain Triton 2%.
`CCCSc1ncc(Cl)c(C(=O)Nc2ccc(OC)cc2OC)n1` gave Cruzain noTriton -3% and Cruzain Triton -1%.
`O=C(COc1ccc(/C=N/NS(=O)(=O)c2ccccc2)cc1)Nc1cccc(Cl)c1` gave Cruzain noTriton -14% and Cruzain Triton -5%.
Screening COc1cc(NC(=S)NC(=O)c2ccc(C(C)(C)C)cc2)ccc1NC(=O)c1cccs1 returned Cruzain noTriton 13µM* and Cruzain Triton 3%.
For CC(=O)Nc1ccc(C(=O)OCC(=O)c2ccc(C)c([N+](=O)[O-])c2)cc1 the results were Cruzain noTriton 7% and Cruzain Triton -4%.
Screening Clc1ccc2oc(-c3cccnc3NCc3ccccc3)nc2c1 returned Cruzain noTriton -6% and Cruzain Triton -14%.
Cc1cccc(C(=O)Nc2nc(-c3ccc(Br)cc3)ns2)c1 was read as Cruzain noTriton -6% and Cruzain Triton 0%.
Cc1ccc(C)c(NC(=O)Cn2c(=O)n(Cc3ccc4c(c3)OCO4)c(=O)c3oc4ccccc4c32)c1 was read as Cruzain noTriton 0% and Cruzain Triton 0%.
`O=C(CNC(=O)c1ccccc1)NCC(=O)OCC(=O)c1ccc(F)cc1` gave Cruzain noTriton -8% and Cruzain Triton -5%.
COc1ccccc1[C@@H]1C(c2cccc(Cl)c2)=NN(c2ccc(Br)cc2)[C@H]1C(=O)N1CCOC1=O was read as Cruzain noTriton 8.9µM* and Cruzain Triton 0%.
For Cc1ccc(S(=O)(=O)N(C)c2ccc(OCC(=O)Nc3nc4ccccc4s3)cc2)cc1 the results were Cruzain noTriton inconclusive and Cruzain Triton -1%.
Screening Cc1ccc(OCCSc2nc3ccccc3n2CCC(=O)O)cc1C returned Cruzain noTriton 8% and Cruzain Triton -7%.
CCOCCCn1c(=N)c(C(=O)NCc2ccccc2)cc2c(=O)n3ccccc3nc21 was read as Cruzain noTriton -2% and Cruzain Triton -9%.
`O=C(c1cccc([N+](=O)[O-])c1)N1CCN(c2ccc(Cl)cc2)CC1` gave Cruzain noTriton -4% and Cruzain Triton 0%.
Screening c1csc(C2Nc3cccc4cccc(c34)N2)c1 returned Cruzain noTriton 7.9µM* and Cruzain Triton -8%.
`O=C(N/N=C/c1cccc([N+](=O)[O-])c1)c1ccc2c(c1)OCCO2` gave Cruzain noTriton 5% and Cruzain Triton -5%.
Screening N#CC1(Cc2ccc([N+](=O)[O-])cc2)c2ccccc2C=CN1C(=O)c1ccccc1 (configuration not stated) returned Cruzain noTriton 25µM* and Cruzain Triton -3%.
O=[N+]([O-])c1cc(S(=O)(=O)N2CCCC2)ccc1N/N=C1/CCCc2ccccc21 was read as Cruzain noTriton 16µM* and Cruzain Triton -6%.
CSc1nc(NCCOCCO)c2sc3nc(-c4ccco4)c4c(c3c2n1)CCC4 was read as Cruzain noTriton 25% and Cruzain Triton 7.9µM*.
For Cc1ccc2nc(SCc3nnc(-c4ccccc4)o3)[nH]c2c1 the results were Cruzain noTriton -18% and Cruzain Triton -25%.
`O=c1c2oc3ccccc3c2n(Cc2ccc(Cl)cc2)c(=O)n1Cc1ccc2c(c1)OCO2` gave Cruzain noTriton -4% and Cruzain Triton -1%.
`CC1=C(C(=O)Nc2ccc(C)cc2C)C(c2sccc2C)n2ncnc2N1` (configuration not stated) gave Cruzain noTriton -10% and Cruzain Triton -1%.
